Laboratory results as given in publication doi:10.1101/2024.03.05.583629.

How the values were obtained:
pT7_6His-AlfaTag-HOXD13 = pT7_6His-AlfaTag-HOXD13 (human, UniProt P35453 263-343); assay: PADIT-seq; conditions: dsDNA, one strand shown
pT7_6His-AlfaTag-ZIF268 = pT7_6His-AlfaTag-ZIF268 (human, UniProt P18146 335-423); assay: PADIT-seq; conditions: dsDNA, one strand shown

Sequence of pT7_6His-AlfaTag-HOXD13 (P35453 263-343): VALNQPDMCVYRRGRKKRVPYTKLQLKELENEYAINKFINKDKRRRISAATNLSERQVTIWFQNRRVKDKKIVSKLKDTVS

Sequence | binding signal (pT7_6His-AlfaTag-HOXD13) [log2FC] | binding signal (pT7_6His-AlfaTag-ZIF268) [log2FC]
CTCGAGGATATCAAGATCTGGCCTCGGCATTTTATCTGGAACCTCTAGCTAGCCGACTCACTATAGGGATAATCGCCCTGAGCAAAGACC | 0.909 ± 0.103 | 0.0226 ± 0.102
CTCGAGGATATCAAGATCTGGCCTCGGCTAGCTAAAAGGAACCTCTAGCTAGCCGACTCACTATAGGGATAATCGCCCTGAGCAAAGACC | -0.637 ± 0.145 | 0.0229 ± 0.123
CTCGAGGATATCAAGATCTGGCCTCGGCAGAATAAAAGGAACCTCTAGCTAGCCGACTCACTATAGGGATAATCGCCCTGAGCAAAGACC | 0.976 ± 0.0851 | 0.0567 ± 0.0846
CTCGAGGATATCAAGATCTGGCCTCGGCGCCCCACGCGGAACCTCTAGCTAGCCGACTCACTATAGGGATAATCGCCCTGAGCAAAGACC | -0.996 ± 0.127 | 0.0171 ± 0.103
CTCGAGGATATCAAGATCTGGCCTCGGCCTTTTACGCGGAACCTCTAGCTAGCCGACTCACTATAGGGATAATCGCCCTGAGCAAAGACC | 1.9 ± 0.0733 | 0.0363 ± 0.0782
CTCGAGGATATCAAGATCTGGCCTCGGCGTTTTATTGGGAACCTCTAGCTAGCCGACTCACTATAGGGATAATCGCCCTGAGCAAAGACC | 3.37 ± 0.0853 | 0.0618 ± 0.0949
CTCGAGGATATCAAGATCTGGCCTCGGCGTTTTATGCGGAACCTCTAGCTAGCCGACTCACTATAGGGATAATCGCCCTGAGCAAAGACC | 2.07 ± 0.0741 | 0.0171 ± 0.08
CTCGAGGATATCAAGATCTGGCCTCGGCCTTTTAGAGGGAACCTCTAGCTAGCCGACTCACTATAGGGATAATCGCCCTGAGCAAAGACC | 1.1 ± 0.092 | 0.0179 ± 0.0928
CTCGAGGATATCAAGATCTGGCCTCGGCCAGATAAAAGGAACCTCTAGCTAGCCGACTCACTATAGGGATAATCGCCCTGAGCAAAGACC | 0.383 ± 0.117 | 0.0449 ± 0.11
CTCGAGGATATCAAGATCTGGCCTCGGCCGCGACCGCGGAACCTCTAGCTAGCCGACTCACTATAGGGATAATCGCCCTGAGCAAAGACC | -0.85 ± 0.123 | 0.0618 ± 0.097
CTCGAGGATATCAAGATCTGGCCTCGGCAGGTTAAAAGGAACCTCTAGCTAGCCGACTCACTATAGGGATAATCGCCCTGAGCAAAGACC | 0.752 ± 0.0728 | 0.0674 ± 0.0711
CTCGAGGATATCAAGATCTGGCCTCGGCCGCCCAGGAGGAACCTCTAGCTAGCCGACTCACTATAGGGATAATCGCCCTGAGCAAAGACC | -1.1 ± 0.149 | 0.0116 ± 0.118
CTCGAGGATATCAAGATCTGGCCTCGGCCGCCCACTGGGAACCTCTAGCTAGCCGACTCACTATAGGGATAATCGCCCTGAGCAAAGACC | -0.571 ± 0.123 | 0.278 ± 0.104
CTCGAGGATATCAAGATCTGGCCTCGGCTCCCCACGCGGAACCTCTAGCTAGCCGACTCACTATAGGGATAATCGCCCTGAGCAAAGACC | -0.217 ± 0.124 | 0.208 ± 0.106
CTCGAGGATATCAAGATCTGGCCTCGGCTTTTTAGAGGGAACCTCTAGCTAGCCGACTCACTATAGGGATAATCGCCCTGAGCAAAGACC | 1.39 ± 0.106 | 0.141 ± 0.108
CTCGAGGATATCAAGATCTGGCCTCGGCGCGACAGCGGGAACCTCTAGCTAGCCGACTCACTATAGGGATAATCGCCCTGAGCAAAGACC | -1.04 ± 0.131 | 0.028 ± 0.102
CTCGAGGATATCAAGATCTGGCCTCGGCACGTGGGCGGGAACCTCTAGCTAGCCGACTCACTATAGGGATAATCGCCCTGAGCAAAGACC | -0.888 ± 0.116 | 3.56 ± 0.0868
CTCGAGGATATCAAGATCTGGCCTCGGCGCGGGCGCGGGAACCTCTAGCTAGCCGACTCACTATAGGGATAATCGCCCTGAGCAAAGACC | -1.05 ± 0.132 | 0.156 ± 0.102
CTCGAGGATATCAAGATCTGGCCTCGGCGCGTGGCATGGAACCTCTAGCTAGCCGACTCACTATAGGGATAATCGCCCTGAGCAAAGACC | -1.09 ± 0.127 | 0.0324 ± 0.101
CTCGAGGATATCAAGATCTGGCCTCGGCGCGAAGGCGGGAACCTCTAGCTAGCCGACTCACTATAGGGATAATCGCCCTGAGCAAAGACC | -1.08 ± 0.132 | 0.278 ± 0.0993
CTCGAGGATATCAAGATCTGGCCTCGGCCGCCCATCCGGAACCTCTAGCTAGCCGACTCACTATAGGGATAATCGCCCTGAGCAAAGACC | -1.06 ± 0.122 | 0.00306 ± 0.0965
CTCGAGGATATCAAGATCTGGCCTCGGCGTTTTACCAGGAACCTCTAGCTAGCCGACTCACTATAGGGATAATCGCCCTGAGCAAAGACC | 0.423 ± 0.103 | 0.0291 ± 0.0981
CTCGAGGATATCAAGATCTGGCCTCGGCGCGATTGCGGGAACCTCTAGCTAGCCGACTCACTATAGGGATAATCGCCCTGAGCAAAGACC | -0.695 ± 0.114 | 0.187 ± 0.0941
CTCGAGGATATCAAGATCTGGCCTCGGCTTTTTACCTGGAACCTCTAGCTAGCCGACTCACTATAGGGATAATCGCCCTGAGCAAAGACC | -0.185 ± 0.138 | 0.019 ± 0.125
